This is a sample that favours compounds with a hit; in the whole collection about 4.5% have one here.
EBNA-1 inh: blocks EBNA-1 binding to DNA; EBNA-1 DNA binding, fluorescence polarization; inhibition, % at 14.8 µM; actives 0.34% (n = 300,000); in the data active = inhibition above about 28%
ZTA counter: blocks Epstein-Barr virus ZTA, an EBNA-1 counter-screen; actives 0.15% (n = 320,000); ZTA-DNA binding, fluorescence polarization; AID 2234; inhibition, % at 11 µM; in the data active = inhibition above about 33%
GRIN3A LBD mod: NR3A (human) ligand-binding domain modulation; NR3A LBD differential scanning fluorimetry, Tm shift; 0% = protein alone, 100% = glycine-bound protein; Tm shift relative to glycine control, % at 25 µM; actives 2.5% (n = 340,000);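 active = melting temperature shift of at least 10% of the positive control shift, at one fixed dose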
dFosB act-1: mouse delta FosB homodimer activation; P13346; purified delta FosB, TAMRA-CDK5 oligo fluorescence polarization; percent of positive-control signal above neutral wells; activation, % at 25 µM; actives 0.99% (n = 340,000); AID 493131;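 active = mean activation above about 17%, with every replicate also reaching it, limit read from the data, passing the limit was not always enough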
Target sequence (P13346 whole entry, looked up): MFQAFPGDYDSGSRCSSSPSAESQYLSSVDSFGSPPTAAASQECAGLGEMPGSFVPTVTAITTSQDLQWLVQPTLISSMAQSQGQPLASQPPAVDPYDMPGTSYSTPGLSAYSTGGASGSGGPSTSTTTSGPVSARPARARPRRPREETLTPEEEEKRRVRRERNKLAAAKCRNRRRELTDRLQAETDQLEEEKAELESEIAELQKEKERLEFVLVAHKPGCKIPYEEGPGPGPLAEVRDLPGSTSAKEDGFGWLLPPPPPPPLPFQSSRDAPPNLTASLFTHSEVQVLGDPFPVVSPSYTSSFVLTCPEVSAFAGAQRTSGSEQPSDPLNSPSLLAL
Rpn11 block: Rpn11 (human) deubiquitinase inhibition; O00487; human 26S proteasome, Ub4-pepOG fluorescence polarization; 20S core pre-blocked with epoxomicin; inhibition, % at 20 µM; actives 0.59% (n = 360,000); AID 588493;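 active = inhibition at 20 µM, scaled to each plate's controls, above about 33%, limit read from the data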
Target sequence (O00487 whole entry, looked up): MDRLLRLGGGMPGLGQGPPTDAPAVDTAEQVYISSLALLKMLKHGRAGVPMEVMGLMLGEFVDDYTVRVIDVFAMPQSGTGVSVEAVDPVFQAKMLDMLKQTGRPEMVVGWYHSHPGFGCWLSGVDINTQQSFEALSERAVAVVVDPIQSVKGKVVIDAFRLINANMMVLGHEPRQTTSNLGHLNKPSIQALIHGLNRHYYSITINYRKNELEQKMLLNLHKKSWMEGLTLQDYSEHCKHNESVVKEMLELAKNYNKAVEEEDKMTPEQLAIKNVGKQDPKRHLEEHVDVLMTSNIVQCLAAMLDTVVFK
TPT1 inhibitor: inhibitors of Candida albicans tRNA 2'-phosphotransferase TPT1. recombinant caTPT1, FP RNA substrate dephosphorylation. inhibition, % at 5 µM. actives 0.81% (n = 300,000). AID 1962;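 active = inhibition above the mean of all tested compounds plus 3 SD, set per screening campaign, cut at about 24% in these data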;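 also: plate controls were DMSO alone for no effect and ferristatin control at 100 nM for full effect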
dFosB act-2: activators of mouse delta FosB homodimer DNA binding. shares compounds with dFosB act-1. purified delta FosB, TAMRA-CDK5 oligo fluorescence polarization; normalised: neutral wells 0, positive control 100. activation, % at 24.9 µM. 2,400 tested, under 10 active. AID 588690;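 active = highest replicate activation at or above 34% and every replicate reaching that threshold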;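 also: higher polarization means more probe DNA bound by delta FosB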
An asterisk follows results filed as active; . = no result given.

SMILES	EBNA-1 inh	ZTA counter	GRIN3A LBD mod	dFosB act-1	Rpn11 block	TPT1 inhibitor	dFosB act-2
O=C(CCC(=O)NNC(=O)COc1ccc(Br)cc1Br)NCc1ccccc1	6.2	9.8	-3.3	33.6*	0.0	-2.7	3.0
Cc1cnc(NC(=O)c2cc3c(C)nn(Cc4ccccc4Cl)c3s2)s1	9.1	-7.6	-4.0	30.4*	-6.6	-1.9	7.1
COc1ccc(/C=C/C(=O)OCC(=O)NCCNC(=O)COC(=O)/C=C/c2ccc(OC)cc2)cc1	-0.8	-3.7	2.5	2.4	-2.3	0.7	.
COc1ccc(-n2c(=O)c3c4c(sc3n(CC(N)=O)c2=O)CCCCC4)cc1	3.2	3.3	0.9	29.7*	4.6	-5.0	-1.2
Cc1ccc(S(=O)(=O)N/N=C/c2c(F)cccc2Cl)cc1	-7.7	-11.1	-1.0	-5.2	-1.9	-3.1	.
NC(=O)CC(NC(=O)Cc1ccc(Br)cc1)c1ccc(NCc2ccc(F)cc2)c([N+](=O)[O-])c1 (stereo unspecified)	18.9	-19.1	-2.3	53.3*	23.1	14.4	7.6
c1csc(CNc2nc(Oc3ccncc3)c3sccc3n2)c1	.	.	.	.	-5.4	.	.
Cc1cc(C)c(NC(=O)Cn2nnc(C(=O)NCc3ccc4c(c3)OCO4)c2N)c(C)c1	3.7	17.2	5.2	74.5*	-1.4	-1.4	-0.4
Cc1cccc(C2CC(c3ccccc3)=NN2c2ccc(S(N)(=O)=O)cc2)c1 (stereo unspecified)	.	.	.	.	-0.8	.	.
Cc1cc(C)c2sc(NC(=O)c3ccc(N4C(=O)CCC4=O)cc3)nc2c1	-1.2	19.9	-10.3	79.8*	1.3	0.4	7.2
Cc1ccc(NC(=O)CSc2nc3nc(C)c(Br)cc3[nH]2)cc1F	6.3	20.6	13.9*	57.2*	2.1	-3.7	-4.3
CCCCCc1cc(=O)oc2c(C(CCN3CCCC(C)C3)c3ccc4c(c3)OCO4)c(OC)cc(OC)c12 (stereo unspecified)	2.9	0.2	-3.4	32.5*	3.2	1.4	1.1
CCCCN(C)CCNC(=O)C(NC(=O)C1CCC(C)CC1)C(C)C (stereo unspecified)	5.3	11.8	-0.8	-6.5	6.6	0.7	.
O=C(Cn1nnc2c(cnn2-c2ccccc2)c1=O)NCc1cccs1	-9.1	-10.9	-0.7	37.9*	-1.4	-1.6	4.8
N#C/C(=C\c1cn(Cc2cccc(F)c2)c2ccccc12)C(=O)NCc1ccco1	5.1	2.8	-4.2	37.2*	11.0	-1.6	4.8
CCC(COC)NC(=O)CCc1nnc(Cc2cccc(C(F)(F)F)c2)o1 (stereo unspecified)	-10.5	-7.1	-0.9	3.8	-2.9	-0.5	.
COc1ccc2cc3cc(C(=O)NCc4ccc5c(c4)OCO5)oc3nc2c1	-21.6	4.0	3.3	17.1*	-1.2	-7.1	-1.1
CCOC(=O)c1c(C)[nH]c(C(=O)OC(C)C(=O)NC2CCCCC2C)c1C (stereo unspecified)	.	2.4	2.6	49.0*	7.5	.	4.0
O=C(CN1CCCC1)Nc1c(C(=O)C2CC2)oc2ccccc12	-3.5	3.6	1.2	-7.3	-3.7	-1.6	.
C[C@H](N)C(=O)N1CCC(C(=O)N[C@@H](Cc2ccccc2)C(=O)Nc2ccc(F)cc2)CC1	-12.2	7.4	-1.9	-0.8	-7.4	-1.9	.
CSc1cccc(NS(=O)(=O)c2ccc(F)cc2)c1	-7.5	-15.9	-2.6	2.9	5.0	-0.2	.
CCCSc1nnc(CSc2ncccn2)n1C	-1.7	-0.2	-0.9	-1.2	0.7	-1.6	.
CC(=O)c1cccc(N(C(=O)CNC(=O)c2ccco2)C(C(=O)NC2CCCC2)c2ccco2)c1 (stereo unspecified)	2.4	5.4	-0.2	-3.9	0.5	4.0	.
Nc1nc(CSC(=S)N2CCN(c3ccccc3)CC2)nc(Nc2ccc(F)cc2)n1	2.1	-20.0	25.2*	47.3*	2.3	-1.5	5.3
CCCCOc1ccccc1NC(=O)Cn1c(-c2nonc2N)nc2ccccc21	1.8	-15.3	-0.7	73.6*	-5.5	3.5	2.0
SMILES	EBNA-1 inh	ZTA counter	GRIN3A LBD mod	dFosB act-1	Rpn11 block	TPT1 inhibitor	dFosB act-2
COc1ccc(OC)c(-c2csc(N(C)C(=O)c3ccco3)n2)c1	4.0	12.4	3.8	19.4*	1.1	2.3	8.3
O=C(COC(=O)c1ccc(Cl)c(S(=O)(=O)N2CCOCC2)c1)Nc1ccc2[nH]c(=O)[nH]c2c1	.	15.3	-1.4	-2.9	-1.9	.	.
CCC(c1ccccc1)c1nnc(NC(=O)c2ccco2)s1 (stereo unspecified)	-13.5	-0.1	1.2	.	-1.9	-1.2	.
CN1C(=O)C(=O)/C(=C(/O)c2ccc(Br)cc2)C1c1ccc(F)cc1 (stereo unspecified)	0.5	-0.5	2.2	-1.6	-0.5	-6.0	.
CC(=O)CC1(OC(C)=O)C(=O)N(C)c2ccccc21 (stereo unspecified)	8.3	15.4	-2.7	2.3	0.3	-2.8	.
CCN(c1ccccc1)S(=O)(=O)c1ccc(OC)c(NC(=O)COc2ccc(C(C)=O)cc2)c1	7.2	18.5	0.8	-0.7	1.2	-1.3	.
O=C(N/N=C\c1ccc(CNS(=O)(=O)c2ccccc2)o1)C(=O)Nc1ccc(F)cc1	1.1	1.3	-6.0	37.8*	4.3	0.6	4.1
Cc1ccc(CNC(=O)Cn2c(=O)n(-c3ccccc3)c(=O)c3sccc32)cc1	7.6	-0.9	-0.9	21.1*	2.9	-1.1	-9.5
COc1ccc(S(=O)(=O)N(C)CC(=O)N2CCCC2)cc1OC	-5.0	-15.2	-0.7	-0.7	-5.4	-4.4	.
O=C(Cn1ncn2c(cc3ccccc32)c1=O)NCCCc1ccccc1	7.2	-1.4	1.2	47.5*	-3.5	-3.6	0.5
N#Cc1ccc(C23CC4(C2)[C@H](CN(Cc2ccc(-c5ccccc5)cc2)[C@@H]4c2ccccc2)C3c2ccc(Cl)nc2)cc1 (stereo partly specified)	7.9	6.0	-1.8	16.8*	12.2	-3.2	4.1
N#Cc1ccccc1/C=N/Nc1nc(-c2ccccc2)c2cc(Cl)ccc2n1	-5.3	-11.8	2.8	19.1*	6.4	-3.6	0.8
O=C(Nc1ccc(-n2ccc(C(F)(F)F)n2)cc1)Nc1cccc(Cl)c1	9.4	3.3	.	28.7*	4.3	2.5	5.9
OC(CN1CC=C(/C=C/c2ccc(Br)cc2)CC1)c1ccccc1 (stereo unspecified)	10.4	-5.5	-1.5	4.5	2.0	-0.1	.
CCOc1ccc(NS(=O)(=O)c2ccc(NS(C)(=O)=O)cc2)cc1	-12.4	-16.8	0.0	-3.2	1.7	-3.6	.
O=C(N/N=C/c1cc2c(cc1Br)OCO2)c1ccccn1	-2.3	-9.5	-1.3	.	-1.2	-0.5	.
O=C(Nc1nc2ccc(F)cc2s1)c1ccc(N2CCCC2=O)cc1	-0.5	7.8	11.4*	25.2*	-2.9	1.5	0.0
CC(=O)NC(=S)Nc1ccc(-c2nc3ccc(C)cc3s2)cc1	11.5	-4.5	-2.9	-3.4	13.8	2.3	.
COc1ccc(CC(=O)NNC(=O)c2cccnc2)cc1OC	-5.2	-15.4	-1.7	-5.1	2.6	-1.2	.
